The panel holds about 83,000 compounds, 20% with a hit somewhere; the sample as a whole holds those more often.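 A percent growth of 40 corresponds to 60% growth inhibition; 0 means no net growth; -100 means all cells died. Active threshold: below 10.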 Unmarked numbers belong to inactive results. Calls of active or inactive are those of the source.
Tested on: OVCAR-8 ovarian
Assay: NCI-60 one-dose screen, 48 h (100 = growth as untreated, 0 = no growth, -100 = all killed)
Conditions: 10 µM unless noted
Method: Growth inhibition of the OVCAR-8 human tumor cell line is measured as a screen for anti-cancer activity. Cells are grown in 96 well plates and exposed to the test compound for 48 hours. Compounds are tested at a single concentration, which is 10^-5 M for most compounds. The reported endpoint is percent growth (GI% or GIPRCNT), where numbers from 0 - 100% represent growth inhibition, and numbers from -100% - 0 represent cell death. For example, a value of 40 represents 60% growth inhibition. A value of 0 means no net growth occurred over the course of the experiment. A value of -40 indicates 40% of cells at the beginning of the experiment died by the end of the experiment. A value of -100 means all cells are dead at the end of the experiment.
NCI-60 Human Tumor Cell Lines Screen was performed using the standard one-dose NCI protocol, which is described in more detail at https://dtp.cancer.gov/discovery_development/nci-60/default.htm.
Compounds with GIPRCNT values below 10 were considered active. Activity score was based on GIPRCNT using the following formula: […]
Score is 0 for GIPRCNT values of 100 or above, 50 for GIPRCNT values of 0, and 100 for GIPRCNT values of -100.

Structure (SMILES)	growth
CCC(=O)Oc1ccc(-c2ccccc2)cc1Br	106%
C=CCn1c(C)nc2ccc(Nc3nc(Nc4ccc5nc(C)n(CC=C)c5c4)c4ccccc4n3)cc21	-48.6% (active)
CCOCCNC1=C(Cl)C(=O)c2ccccc2C1=O	106%
O=C(CN1CCCCC1)Nc1nc(-c2cc3ccccc3oc2=O)cs1	98.3%
c1ccc(-c2oc(-c3ccccc3)c(CN3CCCCC3)c2CN2CCCCC2)cc1	33%
CCOC(=O)C1=C(N)Oc2c(sc3c(F)cccc23)C1c1ccc(O)cc1 (stereo not given)	44.1%
COc1cc(-c2cncn2-c2ccc(-c3nc4ccc(F)cc4s3)cc2)ccc1F	78.1%
C#CCNC(=O)[C@H](CC)[C@H]1CC[C@H](C)[C@H]([C@@H](C)[C@H](O)[C@H](C)C(=O)[C@H](CC)C2O[C@]3(C=CC(=O)[C@]4(CC[C@@](C)([C@H]5CC[C@](O)(CC)[C@H](C)O5)O4)O3)[C@H](C)C[C@@H]2C)O1 (stereo not given in full)	66.8%
CCCOC(=O)Nc1nc2ccc(SCC(C)C)cc2s1	60.5%
N#Cc1ccc(O)c(C2=NCC(c3cccc(Oc4ccccc4)c3)O2)c1 (stereo not given)	12.9%
N=C(N)c1ccc(-c2ccc(-c3ccc(Cl)c(Cl)c3)s2)nc1	-19.9% (active)
NC(=O)c1ccc(-c2c3ccccc3cc3c2ccc2ccccc23)cc1	77.4%
CCO/C=N/C1=C(C#N)C(c2ccc(Cl)cc2)c2sc3c(F)cccc3c2O1 (stereo not given)	77.8%
O=C(Nc1ccc(Oc2cccc(Cl)c2)c(Cl)c1)c1cccnc1	32.1%
CCOC(=O)C/C(=N\Nc1cc(=O)[nH]c2ccc(Br)cc12)C(=O)OCC	98.6%
O=C1/C(=C/c2ccccc2Br)COc2ccc(O)cc21	55.5%
Cc1sc2nc(NCCc3c[nH]c4ccc(Cl)cc34)[nH]c(=O)c2c1C	38.5%
O=C1Nc2ccc(C(=O)O)cc2/C1=N/c1nnc(Sc2ccccc2)s1	98.8%
O=C1Nc2ccccc2/C1=C/c1cccn1CCCCn1c2ccccc2c(=O)c2ccccc21	58.8%
Cc1ccc(Nc2cc(N)nc(N)n2)cc1Cl	94.5%

Structure (SMILES)	growth
COc1ccc2[nH]c(C(=O)N3CCN(C(=O)OCc4ccc5c(Cl)cc(Cl)c(O)c5n4)CC3)cc2c1	-64.1% (active)
N#Cc1c(-c2ccccc2)cc(-c2ccc(Nc3nc(Nc4ccc(Cl)cc4)nc(Nc4ccc(Cl)cc4)n3)cc2)nc1N	32.6%
COc1ccc(-c2ccc(=O)oc2-c2cc(OC)c(OC)c(OC)c2)cc1O	14.2%
COc1ccc(OC)c(/C=N/Nc2ncnc3c2c(C)nn3C)c1	109%
COc1cc(C2c3cc(OC(C)=O)c(OC)cc3CC3C(=O)OCC32)ccc1OC(C)=O (stereo not given)	111%
Cn1cc(-c2csc(-c3c[nH]c4ccccc34)n2)c2cnccc21	18.2%
CN(C)CCNC(=O)c1cc2c3cc(Cl)ccc3[nH]c2c2ncccc12	19%
CC1CCc2c(C(=O)Nc3ncc(Cc4cccc([N+](=O)[O-])c4)s3)csc2C1 (stereo not given)	26.4%
CSc1oc(C)nc1[P+](c1ccccc1)(c1ccccc1)c1ccccc1	60.1%
COc1ccc(/C=C(\C#N)n2nnc3cc(F)c(F)cc32)cc1	70.1%
O=C(COc1ccc(-c2nc3cc(Cl)c(Cl)cc3[nH]2)cc1)N=Nc1c(O)[nH]c2ccc(Cl)cc12	37%
O=CN1N=C(c2cccc(Nc3ccnc4cc(Cl)ccc34)c2)CC1c1ccccc1 (stereo not given)	38%
O=C(Nc1nc2ccccc2s1)c1ccc(F)cc1	109%
Cc1ccc(C2=Nc3c(N)ncnc3NC(c3cccc(Nc4ccnc5cc(C(F)(F)F)ccc45)c3)C2)cc1 (stereo not given)	48.5%
COC1=CC(c2ccc[nH]2)=N/C1=C\c1[nH]c(C)c(CC(=O)OCc2ccccc2)c1CCC(=O)OCc1ccccc1	-18.9% (active)
N#Cc1c(-c2ccccc2)[nH]c2ncc(-c3ccccc3)n2c1=O	95.6%
O=C(CN1C(=O)S/C(=C\C(Cl)=C\c2ccccc2)C1=O)NCCc1ccc(O)cc1	14%
COc1ccccc1N1CCCCC1	110%
C=C(C)[C@@H]1CCC[C@]2(COS(=O)(=O)c3ccc(C)cc3)CC[C@]3(C)[C@@H](CC[C@@H]4[C@@]5(C)CCCNC(C)(C)[C@@H]5CC[C@]43C)[C@@H]12	-77.6% (active)
O=C(OC(CO)C(=O)NC12CC3CC(CC(C3)C1)C2)c1ccc(Cl)cc1 (stereo not given)	100%
